Our source for the binding signal values is PMC7862700, “An all-to-all approach to the identification of sequence-specific readers for epigenetic DNA modifications on cytosine”.

Experiment in all cases: DAPPL (digital affinity profiling via proximity ligation, sequencing); 10 mM Tris-HCl pH 7.5, 50 mM NaCl, 1 mM DTT, 4% glycerol, room temperature, 30 min; GST-TFs on glutathione beads, 16-mer random dsDNA library, 0.1% formaldehyde crosslink after washing; high values mean tight binding
What all share (conditions): protein: recombinant; tags: N-terminal GST; dsDNA, one strand shown

One test deals with T1, FLI1 (Homo sapiens, UniProt Q01543 1-452).
T1 sequence: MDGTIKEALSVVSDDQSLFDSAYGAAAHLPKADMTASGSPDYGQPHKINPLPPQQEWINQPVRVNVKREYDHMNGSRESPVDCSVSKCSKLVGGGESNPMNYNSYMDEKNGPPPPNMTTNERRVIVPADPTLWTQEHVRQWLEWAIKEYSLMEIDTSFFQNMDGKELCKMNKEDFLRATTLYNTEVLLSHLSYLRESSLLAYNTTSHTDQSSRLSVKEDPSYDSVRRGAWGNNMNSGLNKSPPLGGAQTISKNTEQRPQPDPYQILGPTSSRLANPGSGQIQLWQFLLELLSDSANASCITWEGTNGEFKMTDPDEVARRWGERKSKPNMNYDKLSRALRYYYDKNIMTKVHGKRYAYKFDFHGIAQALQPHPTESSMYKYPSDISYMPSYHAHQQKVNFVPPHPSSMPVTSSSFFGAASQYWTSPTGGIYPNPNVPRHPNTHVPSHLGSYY
A digest of the protocol: (§1)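 Beads coated with glutathione captured GST-fused human transcription factors that had been expressed in yeast, and the factors were then given DNA barcodes and pooled with a tag-only sample. The pools were incubated with 200 nmole of a random double-stranded 16-mer DNA library in Tris/NaCl/DTT/glycerol buffer for 30 min at room temperature, washed, crosslinked with 0.1% formaldehyde and proximity-ligated with BsaI/T4 ligase at 37 °C for 1 h. PCR amplification and Illumina NextSeq500 sequencing came last. Binding signal is each hexamer's read frequency for a factor divided by its frequency for the tag-only sample.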

Another test concerns the target T2, ELK1 (Homo sapiens, UniProt P19419 1-428).
T2 sequence: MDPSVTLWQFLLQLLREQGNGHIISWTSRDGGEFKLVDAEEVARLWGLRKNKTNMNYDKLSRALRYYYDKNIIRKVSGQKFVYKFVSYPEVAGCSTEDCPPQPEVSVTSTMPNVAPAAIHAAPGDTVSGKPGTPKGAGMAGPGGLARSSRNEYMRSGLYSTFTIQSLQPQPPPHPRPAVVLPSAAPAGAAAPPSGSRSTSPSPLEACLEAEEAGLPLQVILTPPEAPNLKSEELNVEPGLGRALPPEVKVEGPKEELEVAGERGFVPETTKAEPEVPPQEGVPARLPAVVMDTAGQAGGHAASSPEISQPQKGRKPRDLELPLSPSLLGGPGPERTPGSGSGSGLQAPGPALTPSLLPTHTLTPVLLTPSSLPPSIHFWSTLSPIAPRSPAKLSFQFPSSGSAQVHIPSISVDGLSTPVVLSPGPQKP
A digest of the protocol:
as §1

The target of another test is T3, GABPA (Homo sapiens, UniProt Q06546 1-454).
T3 sequence: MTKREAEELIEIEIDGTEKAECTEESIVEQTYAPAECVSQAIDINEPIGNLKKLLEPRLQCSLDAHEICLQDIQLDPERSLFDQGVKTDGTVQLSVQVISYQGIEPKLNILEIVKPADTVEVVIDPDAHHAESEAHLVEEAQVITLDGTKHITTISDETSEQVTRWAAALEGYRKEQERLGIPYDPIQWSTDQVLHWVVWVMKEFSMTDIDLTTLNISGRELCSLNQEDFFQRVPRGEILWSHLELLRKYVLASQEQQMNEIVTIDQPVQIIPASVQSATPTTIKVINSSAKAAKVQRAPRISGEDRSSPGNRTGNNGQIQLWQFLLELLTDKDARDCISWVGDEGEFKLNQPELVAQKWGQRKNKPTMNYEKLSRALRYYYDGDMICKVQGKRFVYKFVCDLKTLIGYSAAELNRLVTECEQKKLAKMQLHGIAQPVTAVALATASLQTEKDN
A digest of the protocol: as §1

A further test concerns the target T4, ERG (Homo sapiens, UniProt P11308 1-479).
T4 sequence: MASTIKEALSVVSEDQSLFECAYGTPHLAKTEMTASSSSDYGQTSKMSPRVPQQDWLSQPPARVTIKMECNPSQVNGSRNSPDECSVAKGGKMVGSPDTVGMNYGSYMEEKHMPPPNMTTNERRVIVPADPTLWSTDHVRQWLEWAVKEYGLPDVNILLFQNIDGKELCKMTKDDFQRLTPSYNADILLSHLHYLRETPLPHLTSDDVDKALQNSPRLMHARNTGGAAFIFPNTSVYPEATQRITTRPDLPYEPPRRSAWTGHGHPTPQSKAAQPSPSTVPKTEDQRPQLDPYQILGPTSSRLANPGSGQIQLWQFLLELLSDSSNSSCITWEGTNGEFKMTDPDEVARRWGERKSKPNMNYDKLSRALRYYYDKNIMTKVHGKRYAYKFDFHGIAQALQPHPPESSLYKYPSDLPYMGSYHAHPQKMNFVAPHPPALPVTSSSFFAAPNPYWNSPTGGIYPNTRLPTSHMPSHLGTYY
The essentials: as §1

The next test deals with ELF1 (Homo sapiens, UniProt P32519 1-619). A digest of the protocol:
as §1

In another test the target is T5, EHF (Homo sapiens, UniProt Q9NZC4 1-300).
T5 sequence: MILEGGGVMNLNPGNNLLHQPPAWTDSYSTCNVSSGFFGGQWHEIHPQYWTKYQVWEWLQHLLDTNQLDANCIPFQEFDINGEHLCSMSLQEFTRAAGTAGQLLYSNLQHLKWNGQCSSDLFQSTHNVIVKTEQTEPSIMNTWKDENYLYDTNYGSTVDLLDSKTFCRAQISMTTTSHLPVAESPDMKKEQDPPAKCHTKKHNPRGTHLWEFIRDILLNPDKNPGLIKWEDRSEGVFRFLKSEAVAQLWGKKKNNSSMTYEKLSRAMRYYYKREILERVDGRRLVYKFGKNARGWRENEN
A digest of the protocol:
as §1

A further test concerns the target SPI1 (Homo sapiens, UniProt P17947 1-270). A digest of the protocol: as §1
A further test deals with T6, ELK3 (Homo sapiens, UniProt P41970 1-407).
T6 sequence: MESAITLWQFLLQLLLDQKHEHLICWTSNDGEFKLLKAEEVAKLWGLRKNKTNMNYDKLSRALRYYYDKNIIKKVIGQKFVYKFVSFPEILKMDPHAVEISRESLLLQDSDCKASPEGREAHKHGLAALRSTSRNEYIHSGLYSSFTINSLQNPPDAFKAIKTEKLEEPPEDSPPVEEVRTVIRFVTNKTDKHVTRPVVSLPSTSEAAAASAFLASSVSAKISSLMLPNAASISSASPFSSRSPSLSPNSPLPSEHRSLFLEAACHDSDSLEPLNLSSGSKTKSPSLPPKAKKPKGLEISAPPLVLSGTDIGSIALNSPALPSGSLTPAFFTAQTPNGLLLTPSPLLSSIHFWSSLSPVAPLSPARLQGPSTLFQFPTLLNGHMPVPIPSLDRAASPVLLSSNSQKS
The essentials: as §1

For a further test, the target named is T7, FEV (Homo sapiens, UniProt Q99581 1-238).
T7 sequence: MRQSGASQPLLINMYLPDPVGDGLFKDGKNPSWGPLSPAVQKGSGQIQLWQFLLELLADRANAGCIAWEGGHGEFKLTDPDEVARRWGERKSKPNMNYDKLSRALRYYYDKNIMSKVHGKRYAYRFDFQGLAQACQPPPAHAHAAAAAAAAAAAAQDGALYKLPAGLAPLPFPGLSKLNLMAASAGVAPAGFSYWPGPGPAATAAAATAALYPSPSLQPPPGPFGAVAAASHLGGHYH
The essentials: as §1

The next test concerns the target ETV5 (Homo sapiens, UniProt P41161 1-510). The essentials:
as §1

The target of a further test is T8, SPIC (Homo sapiens, UniProt Q8N5J4 1-248).
T8 sequence: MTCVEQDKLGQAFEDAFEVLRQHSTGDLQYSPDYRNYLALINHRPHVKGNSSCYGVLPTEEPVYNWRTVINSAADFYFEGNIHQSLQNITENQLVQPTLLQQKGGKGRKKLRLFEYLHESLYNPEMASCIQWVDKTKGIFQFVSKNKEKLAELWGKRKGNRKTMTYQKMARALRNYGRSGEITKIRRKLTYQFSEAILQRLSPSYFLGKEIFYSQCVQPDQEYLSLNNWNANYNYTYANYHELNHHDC
The essentials:
as §1

In a further test the target is ELF4 (Homo sapiens, UniProt Q99607 1-663). A digest of the protocol:
as §1

A further test has as its target T9, ELK4 (Homo sapiens, UniProt P28324-2 1-405).
T9 sequence: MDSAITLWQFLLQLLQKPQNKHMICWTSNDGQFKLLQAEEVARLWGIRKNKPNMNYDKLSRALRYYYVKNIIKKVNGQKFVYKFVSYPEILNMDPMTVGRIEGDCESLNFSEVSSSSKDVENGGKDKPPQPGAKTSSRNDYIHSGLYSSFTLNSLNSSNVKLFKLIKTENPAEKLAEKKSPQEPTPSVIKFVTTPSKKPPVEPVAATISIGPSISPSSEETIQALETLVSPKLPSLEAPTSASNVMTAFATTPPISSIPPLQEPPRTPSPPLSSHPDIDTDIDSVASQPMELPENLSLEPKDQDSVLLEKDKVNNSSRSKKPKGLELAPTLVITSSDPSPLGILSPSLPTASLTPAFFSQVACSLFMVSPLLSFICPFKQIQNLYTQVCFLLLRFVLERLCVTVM
A digest of the protocol:
as §1

For the next test, the target named is T10, ETV2 (Homo sapiens, UniProt O00321 1-342).
T10 sequence: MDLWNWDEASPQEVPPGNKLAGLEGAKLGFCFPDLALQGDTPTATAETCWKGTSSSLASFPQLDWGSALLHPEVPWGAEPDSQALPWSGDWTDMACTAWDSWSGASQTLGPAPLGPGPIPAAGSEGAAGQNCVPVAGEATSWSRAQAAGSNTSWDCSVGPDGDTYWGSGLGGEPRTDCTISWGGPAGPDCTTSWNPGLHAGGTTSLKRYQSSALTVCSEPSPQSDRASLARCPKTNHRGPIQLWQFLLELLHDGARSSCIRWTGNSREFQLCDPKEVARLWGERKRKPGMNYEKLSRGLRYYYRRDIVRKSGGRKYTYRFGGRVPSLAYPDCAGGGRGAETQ
A digest of the protocol: as §1

Another test has as its target T11, ELF3 (Homo sapiens, UniProt P78545 1-371).
T11 sequence: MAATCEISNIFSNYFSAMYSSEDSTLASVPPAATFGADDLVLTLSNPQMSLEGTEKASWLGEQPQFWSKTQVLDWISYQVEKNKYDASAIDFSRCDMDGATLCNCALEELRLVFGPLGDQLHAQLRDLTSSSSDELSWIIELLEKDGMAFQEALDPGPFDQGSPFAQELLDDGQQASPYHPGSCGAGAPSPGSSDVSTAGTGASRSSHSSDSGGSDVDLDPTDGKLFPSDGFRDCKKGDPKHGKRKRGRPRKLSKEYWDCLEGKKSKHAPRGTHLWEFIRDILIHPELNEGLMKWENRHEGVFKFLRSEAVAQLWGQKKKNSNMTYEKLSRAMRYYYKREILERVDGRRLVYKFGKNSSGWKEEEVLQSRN
A digest of the protocol: as §1

Another test deals with ETV1 (Homo sapiens, UniProt P50549 1-477). A digest of the protocol:
as §1

A further test addresses SPIB (Homo sapiens, UniProt Q01892 1-262). A digest of the protocol: as §1

Chain of ETV1 (P50549 whole entry): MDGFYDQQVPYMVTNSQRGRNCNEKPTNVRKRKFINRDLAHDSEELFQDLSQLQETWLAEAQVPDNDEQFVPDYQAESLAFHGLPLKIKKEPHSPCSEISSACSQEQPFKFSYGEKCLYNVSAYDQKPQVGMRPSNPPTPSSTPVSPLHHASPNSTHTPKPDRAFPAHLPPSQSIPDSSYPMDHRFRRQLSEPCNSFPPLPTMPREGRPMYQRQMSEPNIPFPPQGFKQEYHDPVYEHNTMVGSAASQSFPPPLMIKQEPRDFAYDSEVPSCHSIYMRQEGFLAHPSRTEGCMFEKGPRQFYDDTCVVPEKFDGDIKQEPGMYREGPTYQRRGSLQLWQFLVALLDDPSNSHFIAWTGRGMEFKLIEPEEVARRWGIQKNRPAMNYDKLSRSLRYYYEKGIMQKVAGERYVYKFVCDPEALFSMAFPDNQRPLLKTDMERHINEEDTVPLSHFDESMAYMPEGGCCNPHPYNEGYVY
Chain of ELF1 (P32519 whole entry): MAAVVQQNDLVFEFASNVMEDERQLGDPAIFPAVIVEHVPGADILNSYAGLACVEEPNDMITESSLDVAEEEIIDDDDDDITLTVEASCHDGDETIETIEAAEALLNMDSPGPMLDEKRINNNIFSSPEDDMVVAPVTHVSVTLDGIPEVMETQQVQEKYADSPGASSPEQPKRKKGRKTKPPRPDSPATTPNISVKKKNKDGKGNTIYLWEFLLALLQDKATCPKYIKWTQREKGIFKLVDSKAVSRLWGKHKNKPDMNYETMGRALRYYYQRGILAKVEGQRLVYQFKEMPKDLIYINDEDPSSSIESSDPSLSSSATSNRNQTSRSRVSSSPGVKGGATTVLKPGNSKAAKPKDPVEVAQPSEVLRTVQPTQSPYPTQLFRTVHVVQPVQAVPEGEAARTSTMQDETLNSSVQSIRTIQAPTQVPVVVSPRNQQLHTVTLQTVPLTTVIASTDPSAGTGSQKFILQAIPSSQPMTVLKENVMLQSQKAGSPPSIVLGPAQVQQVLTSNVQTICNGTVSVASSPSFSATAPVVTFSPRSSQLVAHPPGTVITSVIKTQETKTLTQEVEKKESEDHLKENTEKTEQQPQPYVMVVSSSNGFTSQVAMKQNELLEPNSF
Chain of ETV5 (P41161 whole entry): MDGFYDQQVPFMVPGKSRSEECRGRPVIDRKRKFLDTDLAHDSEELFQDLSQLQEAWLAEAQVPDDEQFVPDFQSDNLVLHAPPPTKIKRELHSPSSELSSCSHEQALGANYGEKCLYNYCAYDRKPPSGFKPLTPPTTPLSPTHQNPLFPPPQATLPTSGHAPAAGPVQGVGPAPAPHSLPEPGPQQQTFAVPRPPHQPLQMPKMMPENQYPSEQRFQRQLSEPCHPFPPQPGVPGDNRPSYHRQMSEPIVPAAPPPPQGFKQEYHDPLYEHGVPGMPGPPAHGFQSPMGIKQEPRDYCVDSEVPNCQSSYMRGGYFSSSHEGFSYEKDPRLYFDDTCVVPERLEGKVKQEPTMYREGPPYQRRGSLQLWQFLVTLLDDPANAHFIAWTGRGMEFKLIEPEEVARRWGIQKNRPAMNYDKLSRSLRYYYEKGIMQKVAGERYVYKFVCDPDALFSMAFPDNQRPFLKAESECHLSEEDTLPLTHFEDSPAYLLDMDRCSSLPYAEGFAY
Chain of ELF4 (Q99607 whole entry): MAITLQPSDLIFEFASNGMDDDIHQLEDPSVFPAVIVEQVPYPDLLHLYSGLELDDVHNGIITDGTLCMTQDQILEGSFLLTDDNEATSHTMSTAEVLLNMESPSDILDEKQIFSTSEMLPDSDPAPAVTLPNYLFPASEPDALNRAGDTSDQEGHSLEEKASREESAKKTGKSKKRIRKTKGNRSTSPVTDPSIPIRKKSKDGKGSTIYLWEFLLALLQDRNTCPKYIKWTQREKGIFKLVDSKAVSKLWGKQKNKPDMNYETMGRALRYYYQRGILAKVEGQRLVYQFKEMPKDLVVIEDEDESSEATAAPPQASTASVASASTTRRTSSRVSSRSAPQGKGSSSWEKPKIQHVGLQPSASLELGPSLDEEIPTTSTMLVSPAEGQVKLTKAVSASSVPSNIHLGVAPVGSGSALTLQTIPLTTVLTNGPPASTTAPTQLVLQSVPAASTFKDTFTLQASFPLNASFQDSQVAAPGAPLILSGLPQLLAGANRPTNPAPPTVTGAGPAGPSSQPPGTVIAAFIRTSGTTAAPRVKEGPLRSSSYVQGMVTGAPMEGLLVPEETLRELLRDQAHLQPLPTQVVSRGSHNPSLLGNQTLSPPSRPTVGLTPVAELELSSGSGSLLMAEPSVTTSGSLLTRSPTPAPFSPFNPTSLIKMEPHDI
Chain of SPIB (Q01892 whole entry): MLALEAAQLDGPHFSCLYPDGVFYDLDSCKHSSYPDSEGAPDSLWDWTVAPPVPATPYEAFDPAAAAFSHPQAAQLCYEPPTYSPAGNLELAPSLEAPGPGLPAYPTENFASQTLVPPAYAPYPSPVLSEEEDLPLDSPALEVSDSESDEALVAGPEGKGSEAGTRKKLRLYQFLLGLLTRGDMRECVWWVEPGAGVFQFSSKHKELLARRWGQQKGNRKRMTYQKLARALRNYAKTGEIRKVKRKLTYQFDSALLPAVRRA

Regarding CAAGGT, the binding signal with FLI1 is 1.1 fold enrichment (6-mer frequency, TF over GST control); with ELK1, 1.13 fold enrichment (6-mer frequency, TF over GST control); with GABPA it was 1.03 fold enrichment (6-mer frequency, TF over GST control); with ERG, 1.07 fold enrichment (6-mer frequency, TF over GST control); with ELF1, 1.05 fold enrichment (6-mer frequency, TF over GST control); with EHF, 1.13 fold enrichment (6-mer frequency, TF over GST control). Further, the binding signal with SPI1 was 1.02 fold enrichment (6-mer frequency, TF over GST control); with ELK3 it was 1.12 fold enrichment (6-mer frequency, TF over GST control); with FEV, 1.04 fold enrichment (6-mer frequency, TF over GST control); in the test with ETV5 it was 1.04 fold enrichment (6-mer frequency, TF over GST control); in the test with SPIC, 1 fold enrichment (6-mer frequency, TF over GST control); in the test with ELF4, 1.11 fold enrichment (6-mer frequency, TF over GST control). The binding signal with ELK4 was 1.16 fold enrichment (6-mer frequency, TF over GST control); with ETV2, 1.12 fold enrichment (6-mer frequency, TF over GST control); with ELF3 it was 1.15 fold enrichment (6-mer frequency, TF over GST control); with ETV1, 1.13 fold enrichment (6-mer frequency, TF over GST control).
For the sequence CCGCGC, the binding signal in the test with FLI1 was 1.12 fold enrichment (6-mer frequency, TF over GST control); with ELK1, 1.16 fold enrichment (6-mer frequency, TF over GST control); with ERG, 1.2 fold enrichment (6-mer frequency, TF over GST control); with ELF1, 1.18 fold enrichment (6-mer frequency, TF over GST control); with EHF, 1.05 fold enrichment (6-mer frequency, TF over GST control); in the test with SPI1, 1.14 fold enrichment (6-mer frequency, TF over GST control). In addition, the binding signal in the test with SPIB is 1.24 fold enrichment (6-mer frequency, TF over GST control); in the test with ELK3 it was 1.24 fold enrichment (6-mer frequency, TF over GST control); with FEV, 1.11 fold enrichment (6-mer frequency, TF over GST control); with ETV5 it was 1.21 fold enrichment (6-mer frequency, TF over GST control); in the test with SPIC it was 1.41 fold enrichment (6-mer frequency, TF over GST control); in the test with ELF4 it was 1.07 fold enrichment (6-mer frequency, TF over GST control). In addition, the binding signal is 1.35 fold enrichment (6-mer frequency, TF over GST control) with ELK4; 1.29 fold enrichment (6-mer frequency, TF over GST control) in the test with ETV2; 1.01 fold enrichment (6-mer frequency, TF over GST control) with ELF3; 1.06 fold enrichment (6-mer frequency, TF over GST control) in the test with ETV1.
